Experimental data reported in PubChem BioAssay AID1851 (National Center for Advancing Translational Sciences (NCATS), 2009).
Out of some 16,000 compounds screened, about 5,700 (36%) were called active. Inconclusive results (about 24%) are left out. The list shows a part of the results. A number with no mark means an inactive call. Calls come from the whole dose curve; as a rule, active = well fitted curve in the direction sought with a large enough effect; inconclusive = small, poorly fitted or top-dose-only effect, or effect the other way; inactive = no such curve, though single readings can be large or run the other way.

molecular target: Cytochrome P450 1A2 (Homo sapiens) (UniProt P05177); test: Cytochrome panel assay with activity outcomes; conditions: recombinant CYP, pro-luciferin dealkylation, luminescence, p450-cyp1a2; series mostly up to 57.1 µM; activity, negative = inhibition: at the top concentration
Sequence (P05177 whole entry, looked up): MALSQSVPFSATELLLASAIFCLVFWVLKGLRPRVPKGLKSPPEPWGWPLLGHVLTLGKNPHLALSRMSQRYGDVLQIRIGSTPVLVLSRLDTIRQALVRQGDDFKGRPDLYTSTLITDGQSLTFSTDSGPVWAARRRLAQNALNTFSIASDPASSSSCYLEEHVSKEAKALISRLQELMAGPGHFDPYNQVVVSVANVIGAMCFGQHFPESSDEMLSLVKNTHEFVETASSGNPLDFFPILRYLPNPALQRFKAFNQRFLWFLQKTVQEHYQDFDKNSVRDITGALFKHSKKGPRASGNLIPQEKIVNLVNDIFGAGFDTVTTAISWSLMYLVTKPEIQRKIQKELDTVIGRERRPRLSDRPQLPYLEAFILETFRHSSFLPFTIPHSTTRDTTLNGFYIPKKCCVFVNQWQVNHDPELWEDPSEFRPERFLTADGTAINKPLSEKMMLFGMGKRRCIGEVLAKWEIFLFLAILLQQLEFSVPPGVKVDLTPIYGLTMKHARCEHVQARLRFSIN
% is set by controls: 0 for no effect and ±100 for the full control effect.

SMILES | activity, negative = inhibition | AC50
CC(C)=CCc1c(C)nc2ccccc2c1C(=O)O | -22.6% | –
CCOC(=O)Nc1ccc2c(c1)OCO2 | – | 1.26 µM (active)
CC(=O)N1CCC2(CCCN(c3cccc(-c4ccccc4)c3)C2)CC1 | – | 5.01 µM (active)
CC(C)(Oc1ccc(Cl)cc1)C(=O)Nc1ccncc1 | – | 20 µM (active)
NCC(=O)Nc1ccccc1 | – | 2.51 µM (active)
COc1ccc(N(C(=O)Cn2nnc3ccccc32)C2(C(=O)NC3CCCC3)CCCCC2)cc1 | -0.587% | –
CC(C)(C)CNC(CO)C12CC3CC(CC(C3)C1)C2 (centres undefined) | -2.52% | –
COC(=O)[C@@H]1[C@@H]2C[C@H]3c4[nH]c5ccccc5c4CCN3C[C@@H]2CC[C@@H]1OS(=O)(=O)O | -10.3% [at 2.29 µM] | –
COc1ccc(-n2ccnc2SCC(=O)Nc2ccccc2)cc1 | – | 12.6 µM (active)
CC(=O)c1ccc(OC(=O)C2c3ccccc3Oc3ccccc32)cc1 | – | 4.47 µM (active)
O=C(c1cnccn1)N1CCC2(CCN(Cc3nccs3)CC2)CC1 | -8.84% | –
N#C[C@H](Cc1ccc(O)cc1)c1ccc(O)cc1 | – | 12.6 µM (active)
COc1ccc(C2C(C#N)=C(N)OC3=C2C(=O)CC(C)(C)C3)c([N+](=O)[O-])c1OC (centres undefined) | -9.67% | –
C=C(C)CNCCN | 2.24% [at 2.29 µM] | –
CCN1C(=O)[C@H]2[C@H]3[C@H](O)[C@H](O)C/C(=N/OCC[C@H]4C=C[C@H](OC(C)=O)[C@@H](COC(C)=O)O4)[C@@H]3CC[C@@H]2C1=O | -1.02% [at 11.4 µM] | –
COc1ccc(S(=O)(=O)NCCC(=O)NC(C)c2ccccc2)cc1 (centres undefined) | -12.5% | –
Cc1ccc(C(C)C)n1C(=O)OC(C)(C)C | 6.74% [at 11.4 µM] | –
OC[C@@H]1O[C@@H](n2cnc3c(NC4CCCC4)ncnc32)[C@H](O)[C@H]1O | -4.01% | –
Cc1cccc(CNc2ncnc3ccc(-c4ccc5c(c4)OCO5)cc23)c1 | – | 0.501 µM (active)
COCCn1c(=O)c(-c2cc(F)cc(F)c2)nc2cnc(N3CCNCC3)nc21 | – | 6.31 µM (active)
CC(=O)N1CC(=O)N(OCc2ccccc2)C1c1ccc(Cl)cc1Cl (centres undefined) | 2.24% | –
Cc1nnc(-c2cccc(Br)c2)c2cn(-c3ccccc3Cl)nc12 | – | 1.58 µM (active)
COc1ccc(OC)c2[nH]c(=O)c(CCNC(=O)c3ccc(S(=O)(=O)N(C)C)cc3)cc12 | -13.1% | –

SMILES | activity, negative = inhibition | AC50
O=C(O)[C@H](CCc1ccccc1)N1C(=O)c2ccccc2C1=O | -9.63% [at 2.29 µM] | –
O=C(O)/C=C\C(=O)Nc1ccccn1 | -5.8% [at 11.4 µM] | –
CC(C)c1nnc(NC(=O)c2sc3ccccc3c2Cl)s1 | – | 10 µM (active)
COc1ccc(C(=O)NNC(=O)Cc2ccc(-c3ccccc3)cc2)cc1OC | -20.2% | –
COc1cc2c(cc1OC)-c1cc(=Nc3c(C)cc(C)cc3C)n(C)c(=O)n1CC2 | -18.3% | –
CC[C@H](CO)NCCN[C@@H](CC)CO | -2.46% [at 25.6 µM] | –
Cc1cnc(CNc2nc(-c3ccccc3C)nc3ccccc23)cn1 | – | 3.16 µM (active)
CN(C)c1ccc(-c2ccc3ncnc(-n4ccnc4)c3c2)cc1 | – | 0.316 µM (active)
CC(=O)N1CCN(S(=O)(=O)c2ccccc2)C1c1ccccc1 (centres undefined) | 5.89% | –
O=C(c1cc(C(F)(F)F)cc(C(F)(F)F)c1)N1CCC[C@@]2(CCN(Cc3ccccc3)C2)C1 | – | 25.1 µM (active)
O=C(CN1CCN(c2ccc(Cl)cc2)CC1)Nc1cccc(F)c1 | – | 12.6 µM (active)
Nc1ccn([C@H]2O[C@@H](COP(=O)(O)O)[C@@H](O)[C@H]2O)c(=O)n1 | -23.3% [at 11.4 µM] | –
COC(=O)c1cc2c(ccn2-c2ccc(F)cc2)n1C(C)C | – | 1 µM (active)
Cc1cccc(NC2=NC(=S)N(c3ccc(C(=O)O)cc3)C23CCCCC3)c1 | -0.631% | –
COC(=O)[C@@H]1CC[C@H](C)[C@@H](c2ccc(C)cc2)N1C(=O)c1ccc(/C=N\O[C@@H]2O[C@H](COC(C)=O)[C@H](OC(C)=O)[C@H](OC(C)=O)[C@H]2OC(C)=O)cc1 | -1.33% [at 11.4 µM] | –
COc1ccccc1N1CCN(Cc2cc(=O)n3ccsc3n2)CC1 | -3.58% | –
O=C(Nc1cccc(OC(=O)c2cccnc2)c1)c1cccnc1 | – | 7.08 µM (active)
COC(=O)COc1ccc(/C=C2/SC(=O)N(CC(=O)N3CCCC3)C2=O)cc1Br | 5.15% | –
COc1ccc([C@@H](Nc2ccccn2)c2cc(C(C)(C)C)cc(C(C)(C)C)c2O)cc1 | 1.22% [at 2.29 µM] | –
Oc1cccc(-c2nc3c4c(ncn3n2)-c2ccccc2CC42CCCC2)c1 | – | 10 µM (active)
COC(=O)c1cc(=O)n(C2CC2)c(=NC2CC2)s1 | – | 2 µM (active)
CN(C)c1nc(-c2cccnc2)nc2ccccc12 | – | 0.126 µM (active)
CCCCC#Cc1ccccc1CC(=O)Nc1ccccc1 | – | 2.51 µM (active)

SMILES | activity, negative = inhibition | AC50
c1cc(NNc2cccc(-c3nn[nH]n3)c2)cc(-c2nn[nH]n2)c1 | -15.5% [at 2.29 µM] | –
CCn1c(=O)c2c(nc3n2CCS3)n(C)c1=O | -29% | –
COc1cc2c(CCNC(C)=O)c[nH]c2cc1Cl | – | 0.126 µM (active)
C[C@@]12CCC(=O)C=C1CC[C@H]1[C@@H]2[C@@H](O)C[C@]2(C)[C@@H]1CC[C@@]2(O)C(=O)CO | -23.6% [at 11.4 µM] | –
CC(=O)O[C@H]1CC[C@@]2(C)C(=CC[C@@H]3[C@@H]4CC[C@H](c5cc(C(F)(F)F)n(C(C)=O)n5)[C@]4(C)CC[C@@H]32)C1 | -13.7% [at 11.4 µM] | –
CC1(C)O[C@@H]2C[C@H]3[C@H]4C[C@H](F)C5=CC(=O)C=C[C@@]5(C)[C@@H]4[C@H](O)C[C@]3(C)[C@]2(C(=O)CO)O1 | -10.8% [at 25.6 µM] | –
COc1ccc(C(C(=O)NC2CCCC2)N(C(=O)c2snc(-c3ccc(F)cc3)c2N)c2ccc(F)cc2)cc1 (centres undefined) | -15.3% | –
COCCN(C(=O)Nc1ccc(OC)cc1OC)C1CCN(C(C)=O)CC1 | -16.2% | –
Nc1nc(SCc2ccc([N+](=O)[O-])cc2)c2ncn([C@@H]3O[C@@H](CO)[C@@H](O)[C@H]3O)c2n1 | -8.58% | –
CC1(C)CCC2=C(O1)c1ccccc1C(=O)C2=O | – | 3.98 µM (active)
CC(C)C[C@H]1C(=O)N2CCC[C@@H]2[C@]2(O)O[C@](NC(=O)[C@@H]3C=C4c5cccc6[nH]c(Br)c(c56)C[C@H]4N(C)C3)(C(C)C)C(=O)N12 | -8.76% | –
C=CC[C@@H](C(=O)O)c1ccccc1 | 0.428% [at 11.4 µM] | –
Cc1cnc(NC(=O)CSc2ccc(Cl)cc2)s1 | – | 3.16 µM (active)
Cc1noc(COc2ccc(OCc3nc(C)no3)cc2)n1 | 0.769% | –
Cc1ccc(C2=C(Cl)C(=O)C(c3ccc(C)cc3)=C(Cl)C2=O)cc1 | -16.9% [at 2.29 µM] | –
O=C(O)c1cccnc1Nc1cccc(C(F)(F)F)c1 | – | 5.01 µM (active)
FC(F)(F)c1cc(-c2ccco2)nc(NCCc2ccccc2)n1 | – | 2.82 µM (active)
COc1cc(NC(=O)COC(=O)c2nc3nc(C)cc(C)n3n2)cc(OC)c1 | – | 14.1 µM (active)
COc1ccc(C(NC(=O)c2ccc(-c3ccccc3)cc2)c2ccccc2)cc1 (centres undefined) | -2.05% | –
Cc1noc(C)c1-c1nccc(NCc2cccnc2)n1 | – | 0.158 µM (active)
CCOC(=O)C(C)Sc1nnc(CNC(=O)c2ccc(OC)cc2)n1C1CCCCC1 (centres undefined) | -16.8% | –
CN1CCN(/C=N/C2=C(C#N)C(c3ccccc3)C3=C(CC(C)(C)CC3=O)O2)CC1 (centres undefined) | -16.3% | –
N#Cc1nc(-c2ccc(OCc3ccccc3)cc2)oc1NCCN1CCOCC1 | -24.4% | –

SMILES | activity, negative = inhibition | AC50
CC(=O)OC[C@@H]1O[C@@H](O/N=C2/C[C@@H](O)[C@@H](O)[C@@H]3[C@@H]4C(=O)N(C5CCCCC5)C(=O)[C@H]4CC[C@H]23)[C@H](OC(C)=O)[C@H](OC(C)=O)[C@@H]1OC(C)=O | -1.1% [at 11.4 µM] | –
Cc1cc(NC(=O)C2CCCCC2)nc2c1c(=O)oc1ccccc12 | – | 3.16 µM (active)
S=C1N(c2ccccc2)C(c2ccc(Cl)cc2)N2CCCN12 (centres undefined) | – | 4.47 µM (active)
Cc1cccc(CNc2ccnc(-c3ccccc3Cl)n2)c1 | – | 1.58 µM (active)
COc1ccc(OC)c(S(=O)(=O)N2CCC(C(=O)NCCc3ccccc3)CC2)c1 | 3.39% | –
CN(Cc1ccco1)c1cc(-c2cccc(C#N)c2)ncn1 | – | 0.794 µM (active)
CCN1CCCC1Cn1cnc2c([nH]c3ccc(C)cc32)c1=O (centres undefined) | – | 15.8 µM (active)
CO[C@H]1COC(=O)CCC[C@H](C)[C@@H](OC)COC(=O)C/C=C\[C@@H]1C | -4.49% [at 11.4 µM] | –
CCO[C@H](c1cc(OC)cc([N+](=O)[O-])c1OC)[C@H](C)/C=C\CC(=O)OC | 1.93% [at 11.4 µM] | –
CC(O)(P(=O)(O)O)P(=O)(O)O | -0.0229% [at 25.6 µM] | –
CCC(=O)n1nc(-c2ccc(OC)cc2)nc1N | – | 2 µM (active)
CNc1nc(-c2ccccc2C(F)(F)F)nc2ccccc12 | – | 0.251 µM (active)
O=C1CSC2(CCN(CCCN3c4ccccc4Sc4ccc(Cl)cc43)CC2)N1 | – | 3.16 µM (active)
c1ccc2c(-n3ccnc3)nc(-c3ccoc3)nc2c1 | – | 0.501 µM (active)
Cc1cnn(-c2cc(N/N=C/c3ccccc3F)ncn2)c1 | – | 0.562 µM (active)
CCCn1c2c(c(O)c(C(=O)NCc3ccccc3)c1=O)CCCC2 | – | 1.26 µM (active)
N#C/C(=C/N1CCOCC1)c1ccccc1 | – | 0.891 µM (active)
CN1CCN(c2ccncc2S(=O)(=O)N2CCN(C)CC2)CC1 | -7.43% [at 2.29 µM] | –
O=C(NCC1CCCO1)c1onc(CSc2ccccc2F)c1C(=O)O (centres undefined) | 13.9% | –
O=S(=O)(NCc1cccnc1)c1ccc(Cl)nc1 | -6.12% | –
